# Measured values taken from PubChem BioAssay AID2315 (National Center for Advancing Translational Sciences (NCATS), 2010).
# Out of some 290,000 compounds screened, about 27,000 (9.3%) were called active. Rule as the data show it: active = inhibition mostly above about 28% (no sharp cut-off); inactive = mostly below about 43%. Only a selection was taken, and actives are over-represented in it overall.
# Assay: A qHTS for Small Molecule Inhibitors of Shiga Toxin; also: 0% is about no effect
# Details: Vero cells, Shiga toxin protein synthesis inhibition reporter; at 38.7 µM, active compounds read high
row,Compound,inhibition
1,NC(=O)c1ccc(Nc2ccc3nonc3c2[N+](=O)[O-])cc1,-16.8% (inactive)
2,CC(NC(=O)C(=O)Nc1nccs1)c1ccccc1 (stereo unspecified),-4.59% (inactive)
3,CN(C)c1nc(=Nc2cccc(Cl)c2)ss1,77% (active)
4,CC(C)(C)c1ccc(C(=O)CSc2ncn[nH]2)cc1,63.4% (active)
5,C=CCNC(=O)c1csc(-c2ccccc2)n1,11.1% (inactive)
6,Cc1nc2ccccc2c(-c2ccccc2)c1C(=O)c1ccccc1,-2.44% (inactive)
7,Cc1nn(Cc2ccc(Cl)c(Cl)c2)c(C)c1NC(=O)c1cc(C2CC2)on1,12.5% (inactive)
8,CCOC(=O)CC1(NC(=O)c2cc(COc3cncc(Cl)c3)on2)CCCCC1,-11.8% (inactive)
9,C/C(=N\NC(=O)c1nc(C)cc(C)n1)c1ccccc1,86.5% (active)
10,COc1ccc(-c2nn(-c3ccccc3)cc2/C=N/Nc2ccccn2)cc1OC,24.4% (active)
11,O=C(c1ccc[nH]c1=S)N1CCN(S(=O)(=O)c2ccc(Br)cc2Cl)CC1,-6.76% (inactive)
12,NC(=O)c1cc2ccccc2o/c1=N/NC(=O)c1cccc(F)c1,13.8% (inactive)
13,CCSc1nsc(NC(=O)Nc2ccccc2OC)n1,27.4% (active)
14,COC(=O)c1cn(C(=O)c2ccc(Cl)cc2)c2ccccc12,10.5% (inactive)
15,NS(=O)(=O)c1ccc(NC(=S)N2CCCC2)cc1,-27.4% (inactive)
16,Cc1cc(C(=O)NCCc2ccc(Cl)cc2)n(-c2ccccc2)n1,-4.98% (inactive)
17,O=C(NCCc1ccccc1)C(=O)NCC1OCCN1S(=O)(=O)c1cccs1 (stereo unspecified),15.4% (inactive)
18,O=C(Cc1ccccc1)N/N=C/c1ccc(Cl)cc1Cl,6.24% (inactive)
19,COc1cc2ccccc2cc1C(=O)Nc1ccc(N2CCOCC2)cc1,18.7% (inactive)
20,CC(=O)Nc1ccc(NC(=O)COc2ccc(-c3ccccc3)cc2)cc1,10.7% (inactive)
21,O=S(=O)(NCCc1ccc(Cl)cc1)c1cccs1,10.5% (inactive)
22,N/C(=N\OC(=O)Cc1ccc([N+](=O)[O-])cc1)c1ccccn1,124% (active)

row,Compound,inhibition
1,C=CCOc1nc2c(c(=O)n(C)c(=O)n2C)n1Cc1ccc(Cl)cc1Cl,-1.49% (inactive)
2,CC(=O)N1c2ccc(S(=O)(=O)N3CCC(C(=O)N4CCN(c5ccccc5)CC4)CC3)cc2CC1C (stereo unspecified),-2.12% (inactive)
3,N#Cc1ccc(C2N=C(c3ccccc3)NO2)cc1 (stereo unspecified),89.5% (active)
4,OC(COc1ccc(Br)cc1)CN1CCCC1 (stereo unspecified),-1.94% (inactive)
5,COC(=O)C1CCN(C(=O)c2cc(=O)[nH]c3ccccc23)CC1,-11.7% (inactive)
6,CCCC(C)c1nnc(NC(=O)C2CC(=O)N(c3ccc(OCC)cc3)C2)s1 (stereo unspecified),-3.18% (inactive)
7,Cc1cccc(-c2nc(CS(=O)CC(=O)NC(C)CCc3ccccc3)c(C)o2)c1 (stereo unspecified),-4.68% (inactive)
8,COc1ccc(-n2nc(C(=O)NCC(=O)N3CCC(C(N)=O)CC3)c3ccccc3c2=O)cc1OC,-12.3% (inactive)
9,CN1CCN(c2ccc(NC(=O)c3ccc4c(c3)[nH]c(=O)n4Cc3ccc(F)cc3)cc2)CC1,-1.72% (inactive)
10,CN1CCN(C(=O)CCc2nc(-c3ccc(Cl)cc3)no2)CC1,42.8% (inactive)
11,COC(=O)c1c(C)[nH]c(C)c1-c1ccc([N+](=O)[O-])cc1,21.5% (inactive)
12,CSCCC(NS(=O)(=O)c1ccccc1F)C(=O)N1CC=C(c2ccccc2)CC1 (stereo unspecified),-9.3% (inactive)
13,Cc1cccc(NC(=O)c2sc3nc(N4CCOCC4)c4c(c3c2N)CCCC4)c1,30.8% (inactive)
14,CN(CC(=O)O)S(=O)(=O)c1ccc2oc3ccccc3c2c1,-10.6% (inactive)
15,Nc1cccc(-c2cc(-c3ccccc3)nc(-c3cccc(N)c3)n2)c1,-3.83% (inactive)
16,CC12CCC(C(=O)N(NC(=O)c3ccccc3O)C1=O)C2(C)C (stereo unspecified),10.2% (inactive)
17,CC(=O)c1ccc(NC(=O)Cn2c(=O)oc3ccccc32)cc1,-3.29% (inactive)
18,COc1ccc(C)cc1NC(=O)NCCCCc1ccccc1,14.6% (inactive)
19,Cc1nc2ccc(NC(=O)C(F)(F)F)cc2o1,-11.6% (inactive)
20,C/C(=N\NC(=O)c1cccc(N2CCCC2=O)c1)c1ccc(N)cc1,38.9% (inactive)
21,c1ccc(-c2cnc(CN3CCN(c4ccccc4)CC3)o2)cc1,-3.91% (inactive)
22,OCCNc1nc(Nc2ccc(Cl)c(Cl)c2)nc2ccccc12,29.5% (inactive)

row,Compound,inhibition
1,O=[N+]([O-])c1ccccc1/C=C/CN1CCCC(CO)C1 (stereo unspecified),-4.92% (inactive)
2,COc1ccc(C(=O)Cc2cnn(-c3ccccc3)c2)c(O)c1,104% (active)
3,COc1cc(/C=N/Nc2nc3ccccc3s2)ccc1O,62.5% (active)
4,COc1cccc(NC(=O)C/C(C)=N/NC(=O)C2CCCCC2)c1,5.94% (inactive)
5,CCn1c(C)c(C)c2cc(C(=O)N3CCN(c4cccc(C)c4C)CC3)ccc21,-9.52% (inactive)
6,CC(C)Oc1ccc(/C=N/NC(=O)c2nnn(-c3nonc3N)c2CN(C)C2CCCCC2)cc1,-5.14% (inactive)
7,CCOC(=O)C1CCN(Cc2c(C(=O)N3CCOCC3)nc3c(C)cccn23)CC1,-32.7% (inactive)
8,Cc1ccc(OCc2cc(C(=O)N(C)CCc3ccccc3)no2)cc1C,106% (active)
9,Cc1ccc(Nc2nc(-c3ccc(O)cc3O)cs2)nc1,67.2% (active)
10,O=C(C1=C(O)C(=O)N(CCOCCO)C1c1ccccn1)c1cccs1 (stereo unspecified),29.3% (active)
11,N#Cc1c(-c2ccccc2)nc(SCc2cccc(C(F)(F)F)c2)[nH]c1=O,-1.96% (inactive)
12,O=C(CCN1C(=O)[C@H]2CC=CC[C@H]2C1=O)NCc1nc(-c2ccccc2)no1,24.8% (inactive)
13,CCC(C(=O)NC1CCCC1)N(C(=O)Cn1nnc(-c2ccc(C)o2)n1)c1ccc(OC)c(OC)c1 (stereo unspecified),-7.44% (inactive)
14,COc1ccc(/C(N)=N/OC(=O)Cc2ccccc2)cc1,90% (active)
15,CCn1cc(CN2CCN(CC(C)(C)C)C(CCO)C2)c2ccccc21 (stereo unspecified),8.71% (inactive)
16,O=C(COC(=O)c1c2c(nc3ccccc13)CCCC2)c1ccc(Br)s1,91.1% (active)
17,CC(Sc1nc2cc(Cl)ccc2s1)C(=O)Nc1ccc2c(c1)OCO2 (stereo unspecified),0% (active)
18,Cn1c(CCN2CCCC2)nc2cc(NS(=O)(=O)c3ccccc3)ccc21,0.447% (inactive)
19,O=C(Nc1ccc2c(c1)OCO2)c1ccc(N2C(=O)c3ccccc3C2=O)cc1,17.3% (inactive)
20,Cc1c(NC(=O)c2cc(-c3ccc(Br)cc3)on2)c(=O)n(-c2ccccc2)n1C,20% (inactive)
21,COCCCNC(=O)c1ccc2c(c1)ncn2-c1ccccc1OC,41.9% (inactive)
22,CCc1ccc(NC(=O)N2CCc3ccccc3C2)cc1,120% (active)

row,Compound,inhibition
1,Cc1[nH]n(-c2cccc(Cl)c2)c(=O)c1-c1ccc(Cl)cc1,34.8% (inactive)
2,O=C(Cc1ccccc1)NCc1ccc(F)cc1,55.7% (active)
3,Cc1cc(C)c(OCCN2CC(C)OC(C)C2)c(Br)c1 (stereo unspecified),14.6% (inactive)
4,Cn1cc(CCC(=O)NC2CC2)c2ccccc21,11.7% (inactive)
5,Cc1occc1C(=O)Nc1nnc(C2CCCCC2)s1,60.1% (active)
6,O=C(Cn1c(=O)n(CC2CS2)c2ccccc21)N1CCCCC1 (stereo unspecified),-7.24% (inactive)
7,COc1cc(CN2CCC(n3nccc3NC(=O)CCCc3ccccc3)CC2)ccc1O,7.77% (inactive)
8,C=CCN1C(=O)C2(OCCCO2)c2cccc(Cl)c21,-3.46% (inactive)
9,COc1ccc(CN(C)C(=O)c2cc(-c3ccc(C)cc3C)nc3ccccc23)c(OC)c1OC,-8.91% (inactive)
10,CC(C)n1c(=O)[nH]c2cc(C(=O)Nc3ccccc3)ccc21,-20.3% (inactive)
11,O=C(Nc1nc(-c2ccc3c(c2)OCO3)cs1)c1ccncc1,42.9% (inactive)
12,COc1ccc(-c2nn(-c3ccccc3)cc2/C=C2/SC(=S)N(CCCC(=O)O)C2=O)c(C)c1,-11.2% (inactive)
13,CC(=O)N1c2ccc(S(=O)(=O)N3CCC(C(=O)NC4CCCCC4C)CC3)cc2CC1C (stereo unspecified),-11.2% (inactive)
14,Cc1cccc(C(=O)Nc2ccccc2C(=O)NCc2cccnc2)c1,-16.9% (inactive)
15,Cc1cccc(/C(N)=N/OC(=O)c2ccccc2Cl)c1,74.6% (active)
16,CCc1ccc(NC(=O)C(=O)N/N=C(\C)CC(=O)NCCOC)cc1,63.4% (active)
17,COc1ccc(-c2ccc(CCC(=O)O)n2-c2ccc(O)cc2)cc1,4.87% (inactive)
18,N/C(=N\OC(=O)c1ccc([N+](=O)[O-])cc1)c1ccccn1,71% (active)
19,Cc1ccc(N(CC(=O)NC2CCCCC2)C(=O)CCCC(=O)Nc2ccccn2)c(C)c1,-5.94% (inactive)
20,Cc1ccc(-c2csc(NNC(=O)c3ccccc3)n2)cc1,1.14% (inactive)
21,O=C1CCC(CCC(=O)N2CCCC(C(=O)c3ccc(Cl)cc3)C2)=NN1 (stereo unspecified),12.9% (inactive)
22,COc1ccc(/C=C2\SC(=S)N(CCC(=O)Nc3cccc(C(=O)O)c3)C2=O)cc1OC,2.9% (inactive)

row,Compound,inhibition
1,O=C(NC1CC1)c1cccc(Br)c1,23.6% (inactive)
2,COc1ccc(CNC(=O)CN(C(=O)c2csnn2)c2cnc3ccccc3c2)cc1,-8.3% (inactive)
3,N#Cc1c(-c2ccccc2)nc(SCc2ccc([N+](=O)[O-])cc2)[nH]c1=O,-3.91% (inactive)
4,COc1ccc(NC(=O)N2CCC(Cc3ccccc3)CC2)cc1,35.2% (inactive)
5,N#Cc1cccc(NC(=O)CN2CCCCCC2)c1,2.24% (inactive)
6,CCC(NC(=O)C1CCCC1)c1ccc(C)cc1 (stereo unspecified),-3.88% (inactive)
7,Cc1ccc(C2CC2C(=O)NN)cc1 (stereo unspecified),-15.4% (inactive)
8,COc1ccccc1CNC(=O)[C@@H]1CCCN1C(=O)[C@@H]1Cc2ccccc2CN1C(=O)OC(C)(C)C,-9.37% (inactive)
9,COc1ccc(SC[C@H](Cc2ccccc2)N2CCN(CCc3ccccc3)CCC2=O)cc1,-7.36% (inactive)
10,COc1cccc(C(=O)Nc2nnc(S(=O)(=O)N(C)c3ccccc3)s2)c1,3.08% (inactive)
11,CC(C)(C)OC(=O)N/N=C/c1cn(-c2ccccc2)nc1-c1cccnc1,-2.23% (inactive)
12,CCOc1cc(/C=C2\SC(N3CCCCC3)=NC2=O)ccc1O,67.1% (active)
13,CC(=O)N1CCN(CC(c2ccccc2)c2ccccc2)CC1,-3.73% (inactive)
14,Cc1cccc(N(C(=O)Cn2nnc(-c3ccc(C)o3)n2)C(C(=O)NC2CCCC2)c2ccncc2)c1 (stereo unspecified),-3.72% (inactive)
15,Cc1cc(C)cc(N(CC(=O)N2CC=C(c3ccccc3)CC2)S(=O)(=O)c2c(C)noc2C)c1,-8.45% (inactive)
16,CCCNC(=S)N1CCC(NC(=O)c2ccc(OC)cc2)CC1,10.3% (inactive)
17,Cc1csc(NC(=O)CSc2nc(=O)cc(N)n2-c2ccc(F)cc2)n1,-2.89% (inactive)
18,Cc1ccccc1N1CCN(CCCN2C(=O)C3CCCCN3C2=O)CC1 (stereo unspecified),-5.61% (inactive)
